We go through 26 molecules from PubChem BioAssay (EPA / NIEHS).

In general, AC50 refers to the concentration at which the activity in the assay is half-maximal.

Structures are written as SMILES. Where “and” joins values, the source holds several entries; their conditions need not be identical. Equal entries are not always repeated. Records with an inconclusive call do not appear. Calls of active or inactive are those of the source. The calls were made as follows: active = hit-call score of the fitted dose curve at least 0.9, where 1 is the maximum; inconclusive = response in the unintended direction; inactive = score below 0.9.

In the experiment the target is Cellular tumor antigen p53 (Homo sapiens) (UniProt P04637). As to the kind of experiment: TOX21_p53_BLA_p3_ratio: Tox21 HCT-116 p53 Agonism Beta-lactamase Assay, Ratio, Phase 3 (AID 2283596). The gist of the method: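 Cells were seeded at 4000/well, rested 5 h at 37C, then dosed with DMSO compound solutions (217-fold dilution) for 16 h. CCF4-AM substrate was loaded for 2 h at room temperature, and the 460/530 nm emission ratio was fitted for gain of signal versus DMSO.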
Cellular tumor antigen p53 (Homo sapiens), sequence (P04637 whole entry, looked up): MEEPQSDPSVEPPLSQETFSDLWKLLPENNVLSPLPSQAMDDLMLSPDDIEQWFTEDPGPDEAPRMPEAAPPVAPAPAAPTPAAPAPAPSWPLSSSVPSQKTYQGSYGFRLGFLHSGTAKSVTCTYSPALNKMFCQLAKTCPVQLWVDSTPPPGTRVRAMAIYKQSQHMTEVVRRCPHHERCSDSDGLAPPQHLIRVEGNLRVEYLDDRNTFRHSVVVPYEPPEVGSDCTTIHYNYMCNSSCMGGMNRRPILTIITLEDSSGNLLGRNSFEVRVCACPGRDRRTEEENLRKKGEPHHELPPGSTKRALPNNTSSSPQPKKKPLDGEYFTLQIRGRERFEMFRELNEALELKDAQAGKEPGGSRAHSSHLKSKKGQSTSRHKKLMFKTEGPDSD
With `CC(=O)CCC=C(C)CCC=C(C)C`, the outcome was inactive.

As to `CC(=O)c1cccnc1`, the outcome was inactive.

Take `CC(C)(C)C1CCC(O)CC1` (stereo unspecified): the result was inactive.

`CC(C)=CCCC(C)=CC(=O)O`: the result was inactive.

For `O=C(c1ccc(OCCN2CCCCC2)cc1)c1c(-c2ccc(O)cc2)sc2cc(O)ccc12`, the AC50 is 74.5 µM (active) and 71.4 µM (active) and 26.1 µM (active).

For `CCCCCCCC(=O)N(C)C`, the outcome was inactive.

Take `C#C[C@]1(O)CC[C@H]2[C@@H]3CCc4cc(O)ccc4[C@H]3CC[C@@]21C`: the half-maximal activity concentration (AC50) is 15.2 µM (active) and 16.2 µM (active).

Consider `CCc1cccc(O)c1`, for which the result was inactive.

Turning to `COC(=O)c1cccc(C(=O)OC)c1`, the outcome was inactive.

As to `O=C(OCc1ccccc1)c1ccccc1O`, the outcome was inactive.

With `Cc1ccncc1`, the outcome was inactive.

Regarding `CCOC(=O)C=Cc1ccccc1`, the result was inactive.

With `CC(O)COCC(C)O` (stereo unspecified), the result was inactive.

In the case of `CC(O)CNCC(C)O` (stereo unspecified), the outcome was inactive.

For `[O-]/[N+](=N\O)c1ccccc1`, the outcome was inactive.

In the case of `CC(=O)CC(=O)N(C)C`, the result was inactive.

As to `CC/C=C\CCOC(C)OCC` (stereo unspecified), the result was inactive.

On to `CCCc1ccc(N)cc1`, for which the result was inactive.

`CCCCCC(=O)O[C@]1(C(C)=O)CC[C@H]2[C@@H]3CCC4=CC(=O)CC[C@]4(C)[C@H]3CC[C@@]21C`: the outcome was inactive.

In the case of `O=[N+]([O-])c1cc(N(CCO)CCO)ccc1NCCO`, the result was inactive.

As for `CCCCCc1cccc(=O)o1`, the result was inactive.

In the case of `CC(C)OB(OC(C)C)OC(C)C`, the outcome was inactive.

Take `CCCCC(CC)COC(=O)COc1ccc(Cl)cc1C` (stereo unspecified): the outcome was inactive.

Turning to `CC(C)(O)C(=O)c1ccc(OCCO)cc1`, the result was inactive.

For `CCOC(=O)C(=O)OCC`, the result was inactive.

With `O=S(=O)(O)c1cc(S(=O)(=O)O)c2c(N=Nc3ccccc3)c(O)ccc2c1`, the result was inactive.
